Source: PubChem BioAssay (NCI)
This is part of a sample that, as a whole, favours compounds with a hit. Of some 79,000 tested, about 15% had one in any assay. Cut-off read from the data, not from the text of the source: active = growth inhibition above about 70%; inactive = the rest.

How the values were obtained:
[1] = NCI Yeast Anticancer Drug Screen. Data for the rad50 strain (AID 155);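 note: 0% = growth of vehicle-only cultures of the same strain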; conditions: S. cerevisiae rad50 strain growth inhibition; at 50.0 µM; hits give high values
Method in brief: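 Relative growth inhibition (compound vs vehicle) was measured in yeast with a defined repair-gene alteration.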

[2] = NCI Yeast Anticancer Drug Screen. Data for the mec2-1 strain (AID 157); conditions: S. cerevisiae mec2-1 strain, at 50.0 µM, hits give high values
Method in brief: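 Growth inhibition is read against vehicle-treated controls after compound exposure of the mec2-1 yeast strain, which is defective in DNA damage repair or cell cycle control.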

[3] = NCI Yeast Anticancer Drug Screen. Data for the sgs1 mgt1 strain (AID 161);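 note: 0% = growth of cultures given vehicle only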; conditions: S. cerevisiae sgs1 mgt1 strain, at 50.0 µM, hits give high values
Method in brief: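 Compounds are added to genetically altered yeast, and growth is compared with cultures given vehicle alone to give percent inhibition.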

[4] = NCI Yeast Anticancer Drug Screen. Data for the cln2 rad14 strain (AID 165);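 note: 0% = growth equal to vehicle treated cultures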; conditions: S. cerevisiae cln2 rad14 strain, at 50.0 µM, hits give high values
Method in brief: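 Growth inhibition, relative to vehicle-treated controls, is the read-out. The test organism is a yeast strain with defined genetic alterations, cln2 rad14.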

[5] = NCI Yeast Anticancer Drug Screen. Data for the bub3 strain (AID 167); conditions: S. cerevisiae bub3 mutant strain, at 50.0 µM, hits give high values
Method in brief: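 Screening used yeast with an engineered genetic alteration affecting cell cycle control. Compound-exposed cultures were compared with vehicle cultures, and reduced growth was taken as inhibition.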

[6] = NCI Yeast Anticancer Drug Screen. Data for the mlh1 rad18 strain (AID 175); conditions: S. cerevisiae mlh1 rad18 strain growth inhibition; at 50.0 µM; hits give high values
Method in brief: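 Cells of a genetically altered yeast strain, deficient in DNA damage repair, were treated with compound. Their growth was then compared with that of vehicle-treated cultures to give inhibition.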

Measured: growth inhibition

CC1(C)[C@@H]2CC[C@]1(C)[C@H](OC(=O)/C=C/c1ccccc1)C2
inactive: [1] 1.9% | [2] -39.8% | [3] -11.4% | [4] 8.5% | [5] -16% | [6] -1.5%

CC1(C)OC(C(O)CO)C(C2COC(=S)O2)O1 (stereo unspecified)
inactive: [1] 1.45% | [2] 15.9% | [3] 8.45% | [4] 33.5% | [5] 12.6% | [6] -1.8%

CCC(C)OC(=O)/C(Br)=C1/OC(=O)c2ccccc2-c2ccccc21 (stereo unspecified)
inactive: [1] -1.55% | [2] -15.8% | [3] -0.35% | [4] -13.4% | [5] -42.5% | [6] -7.2%

COc1cccc(C2c3cc4c(cc3OC(N3CCCC3)C2C)OCO4)c1OC (stereo unspecified)
inactive: [1] 24.8% | [2] 17.6% | [3] -9.65% | [4] 1% | [5] 11.4% | [6] 29.9%

O=C1CC2c3ccccc3C(O)(CC1=O)c1ccccc12
inactive: [1] 16.2% | [2] 6.7% | [3] 11.7% | [4] 15.2% | [5] -16.6% | [6] 19.2%

Cc1cccc[n+]1CCC(N)=O
inactive: [1] -6.55% | [2] -26.8% | [3] -1.85% | [4] 5.5% | [5] -15.8% | [6] -6.25%

CC(=O)OCc1cc(=O)n2c([nH]c3ccccc32)c1C#N
inactive: [1] 11.1% | [2] 10.6% | [3] -24.6% | [4] -15.5% | [5] -26.3% | [6] -2.6%

CCOC(=O)c1[nH]cc(C)c1-c1c[nH]c2ccccc12
inactive: [1] 31% | [2] 27.6% | [3] 20.4% | [4] 19.7% | [5] -4.05% | [6] 41.2%

c1ccc(NP2(Nc3ccccc3)=NP(Nc3ccccc3)(Nc3ccccc3)=NP(Nc3ccccc3)(Nc3ccccc3)=N2)cc1
inactive: [1] -12.2% | [2] 5.55% | [3] -10.4% | [4] 15.2% | [5] 17.1% | [6] -2.2%

N#Cc1c(CC(=O)O)cc(=O)n2c1[nH]c1ccccc12
inactive: [1] -13.9% | [2] -12.9% | [3] -1.9% | [4] 13.4% | [5] -11.9% | [6] -10.3%

CC(C)(C)c1cc(CCCCCCCC2(CCCCCCCc3cc(C(C)(C)C)cc(C(C)(C)C)c3)OC(COCCOCCCCCC#N)C(COCCOCCCCCC#N)O2)cc(C(C)(C)C)c1 (stereo unspecified)
inactive: [1] 24.6% | [2] -6.5% | [3] -1.5% | [4] -18% | [5] 0% | [6] 9.6%

O=Cc1sccc1NC(=O)c1ccccc1
inactive: [1] 2.65% | [2] -14.6% | [3] -18% | [4] -18.1% | [5] -7.5% | [6] 9.15%

COc1ccc(C2c3cc4c(cc3OC(C)(OC)C2C)OCO4)c(OC)c1 (stereo unspecified)
inactive: [1] 5.25% | [2] 26.2% | [3] 32.6% | [4] -47.2% | [5] -5.85% | [6] 21%

CCCCCCC(C)(O)C(C)O (stereo unspecified)
inactive: [1] 27.8% | [2] 8.5% | [3] 24.2% | [4] 14.9% | [5] 12.2% | [6] 9.2%

COc1ccc(-c2nc(SCc3ccc(Cl)cc3)[nH]c(=O)c2CCO)cc1
inactive: [1] 32.3% | [2] -7.75% | [3] -4.45% | [4] 3.15% | [5] -3.45% | [6] 10.4%

Cc1ccccc1NC(=O)/C=C\C(=O)O
inactive: [1] 8.9% | [2] -10.3% | [3] -0.7% | [4] 10.1% | [5] -14.4% | [6] 10.2%

CN1CC(c2ccccc2)=Cc2c1ccc(N)c2N=N
inactive: [1] -13.3% | [2] -29.2% | [3] -0.3% | [4] 15.6% | [5] 12.8% | [6] 0.15%

Cc1cccc(Cl)c1N=Nc1c(N)nc(N)[nH]c1=O
inactive: [1] 15.8% | [2] -20.8% | [3] -5.1% | [4] -4.8% | [5] -0.35% | [6] -0.5%

Cc1cc(C)c(-c2no/c(=N\S(=O)(=O)c3ccc(Cl)cc3)o2)c(C)c1
inactive: [1] -10% | [2] -4.1% | [3] 0.75% | [4] 26% | [5] -13.1% | [6] 3.85%

O=C1Oc2cc3c(c4cccc1c24)OCN(c1ccc(Cl)cc1)C3
inactive: [1] 38.6% | [2] 29.9% | [3] 53.1% | [4] 33% | [5] 33% | [6] 37.5%

Nc1cc(Cl)c(I)c(Cl)c1
inactive: [1] -4.5% | [2] -29.6% | [3] 5.05% | [4] 10.2% | [5] -2.15% | [6] 14.4%

CCOC(=O)[C@H]1Nc2c(cccc2[N+](=O)[O-])[C@H]2OCC[C@@H]12
inactive: [1] -12.8% | [2] -22.3% | [3] -0.45% | [4] 11.4% | [5] -22.6% | [6] -26.9%

CCCCC1CCC2CCCCC2C1 (stereo unspecified)
inactive: [1] 3.4% | [2] -2.5% | [3] -8.05% | [4] -18.1% | [5] -11.2% | [6] 8%

CCSC(C#N)C(C)=O (stereo unspecified)
inactive: [1] 34.9% | [2] 22.1% | [3] 56.4% | [4] 38.5% | [5] 39% | [6] 42.6%

CN(C)c1nc(Cl)cc2nc(Cl)cn12
inactive: [1] 0.25% | [2] 5.7% | [3] 2.5% | [4] -0.35% | [5] -8.15% | [6] 0.5%

CC(=O)O[C@@H]1C[C@]2(C)[C@@H](C(C)=O)CC[C@H]2[C@@H]2CCC3=CC(=O)CC[C@]3(C)[C@H]21
inactive: [1] -7.5% | [2] -8.25% | [3] -23% | [4] 11.4% | [5] -10.4% | [6] 13.2%

N=N/C(=C\c1c(O)[nH]c2ccccc12)c1ccccc1
inactive: [1] -7.35% | [2] 13.6% | [3] 34.2% | [4] -35.2% | [5] 57.3% | [6] -8.75%

O=C1NC(c2ccccc2)(c2ccccc2)C(=O)N1CNc1ccccn1
inactive: [1] -0.4% | [2] -14.8% | [3] -31.8% | [4] 8.95% | [5] -8.3% | [6] 29.6%

CN1CCC(CN)(c2ccccc2)CC1
inactive: [1] 14.1% | [2] 14.9% | [3] 0.35% | [4] -6.5% | [5] 9.7% | [6] 11.3%

Fc1cccc2nc(-c3ccccc3)cc(OCc3ccccc3)c12
inactive: [1] 0.9% | [2] 8.3% | [3] -30.6% | [4] -1% | [5] 11.8% | [6] -3.4%

CCOC(=O)C1C(C)C2(C#N)C(=N)OC1(C)C2(C#N)C#N (stereo unspecified)
inactive: [1] 21.5% | [2] 19.1% | [3] -6.6% | [4] 1.5% | [5] -22.4% | [6] -12.9%

COC(=O)Nc1cn2nc(C)sc2n1
inactive: [1] -17.4% | [2] 11.4% | [3] -10.1% | [4] -16.1% | [5] 2.6% | [6] -6.95%

CCOC(=O)C(C(=O)OCC)c1cc(-c2cc3ccccc3o2)oc(=O)c1C#N
inactive: [1] 47.7% | [2] 20.5% | [3] 10.2% | [4] 15.8% | [5] -4.15% | [6] 30.1%

COc1cc(C2c3cc4c(cc3OC(C)(OC)C2C(C)=O)OCO4)cc(OC)c1O (stereo unspecified)
inactive: [1] 4.05% | [2] -6.25% | [3] -24.6% | [4] -2.9% | [5] -1.2% | [6] -0.35%

Nc1c(C(=O)O)cccc1C(=O)O
inactive: [1] 5.25% | [2] -18.6% | [3] -11.7% | [4] 0.55% | [5] 4.1% | [6] 6.75%

CCCCN(CCCC)C(=O)C(O)C(=O)N(CCCC)CCCC
inactive: [1] -5.05% | [2] -13.8% | [3] -4.4% | [4] -9.6% | [5] -13.3% | [6] -3.8%

CCOC(=O)Cn1/c(=N/N=C(\C)c2ccc([N+](=O)[O-])o2)sc2cc(Cl)ccc21
inactive: [1] -5.75% | [2] 9.05% | [3] 4.8% | [4] 14.3% | [5] -4.15% | [6] 3.35%

O=C(O)CC(O)C(F)(F)F (stereo unspecified)
inactive: [1] 17.4% | [2] 0.45% | [3] 1.95% | [4] 8.65% | [5] 5.3% | [6] 26.5%

C/C(CC(C)(C)C)=N/NS(=O)(=O)c1ccc(C)cc1
inactive: [1] 7.7% | [2] -1.6% | [3] 9.8% | [4] 1.75% | [5] 5.45% | [6] 12.7%

O=P(O)(O)c1ccc(Cl)cc1
inactive: [1] -1.8% | [2] -1.3% | [3] -1.65% | [4] 8.7% | [5] 8.55% | [6] -9.4%

Cc1ccc(C(=O)c2sc(Nc3cccc(C(F)(F)F)c3)c(C#N)c2N)c(C)c1
inactive: [1] 16.8% | [2] 3.35% | [3] 5.9% | [4] 11.2% | [5] 3.05% | [6] -12.6%
